The record followed here is PubChem BioAssay AID1347416 (National Center for Advancing Translational Sciences (NCATS), 2020).

In all, about 4,100 compounds went through this assay and about 1,600 (39%) were called active. Another 25% or so got no clear call; they are omitted. The list shows a part of the results. Unmarked numbers belong to inactive results. Calls follow the shape of the dose curve; as a rule, active = well fitted inhibition curve with a large enough effect; inconclusive = small, poorly fitted or top-dose-only effect; inactive = no such curve, though single readings can be large or run the other way.
% is scaled to controls: 0 for no effect and ±100 for the full control effect; potency is read from the fitted curve at half-maximal effect.

The test is described as follows: qHTS Validation assay for Inhibitors of Plasmodium falciparum Dd2 growth in vitro. Also: nearly all actives have a fitted effect of over 70% in size. The settings on record: P. falciparum Dd2 in RBCs, SYBR Green growth, 72 h; series mostly up to 28.7 µM; activity change, negative = inhibition: at the top concentration. An excerpt: Malaria, a parasitic disease spread to humans through the bite of a Plasmodium infected Anopheles mosquito, continues to be a global health burden affecting millions of people, with an estimated 228 million cases and 405,000 deaths in 2018. Concerns about safety and limitations of current antimalarial treatments strongly emphasize the need to develop new therapeutic options. The scarce number of chemotypes and validated drug targets with efficacy against the liver stage, have hindered development of new antimalarials. To address this, a chemoprophylactic drug discovery effort was conducted through a combined phenotypic high-throughput asexual blood stage and liver stage screen, providing a robust foundation to identify liver-stage active lead chemotypes. Compounds were initially screened against Plasmodium falciparum Dd2 strain parasites using a in vitro SYBRGreen-1 based 72 hr proliferation assay to identify novel chemotypes to advance to liver stage assays. NIH/NCATS Early Translation Branch Assay Submitter (PI): Anton Simeonov Ph.D.
[…] Assay Protocol: PROTOCOL TABLE (as described by Inglese et al., 2007) SEQUENCE No. (e.g., 1, 2, 3, etc.); PARAMETER (e.g., Cells, Incubation, Reagent, etc.); VALUE; DESCRIPTION SEQUENCE, Parameter, Description 1; Reagent; 3 uL complete malaria growth medium, 1536 TC treated Black clear bottom plate 2; Controls; 23 nL positive control artesunate (300 nM final) to column 1; Neutral control DMSO to columns 2-4 3; Compound; 23 nL of compounds in dose response concentration (29 uM to 0.5 nM final) 4; Reagent; 5 uL malaria infected red blood cells (2.5% hematocrit final, 0.3% parasitemia 5; Time; 72 hours at 37C (5% O2, 5% CO2, 90% N2; 95% Rh) 6; Reagent; 2 uL lysis buffer/SYBRGreen-1, 25 sec shake immediately following dispense 7; Time; ~16 hours at 37C (5% O2, 5% CO2, 90% N2; 95% Rh) 8; Detector; EnVision (PerkinElmer) bottom read at 485/14nm excitation and 535/25 nm emission NOTES (numbers refer to sequence above): 1; Complete Malaria Growth Media: 1X RPMI-1640 w/L-glutamine, 5.5g/L Albumax II, 367 uM Hypoxanthine, 25 mM HEPES, 0.25% Sodium Bicarbonate, 35 uM Gentamicin sulfate 2; Controls were added using the Kalypsis Pintool (Wako USA) equipped with 1536 pinhead 3; Compounds were added in a 7-point, titration with a high final concentration of 29 uM by Pintool from seven inter-plate titrations of library plates and two DMSO control plates at the beginning and end (see Yasgar et al., 2008). 4; Red blood cells infected with Plasmodium falciparum Dd2 parasites were used. 6; Lysis buffer: 20 mM Tris-HCl, 10 mM EDTA, 0.16% Saponin, 1.6% Triton-X, 10X SYBR Green. REFERENCE: Inglese J, Shamu CE, Guy RK. 2007. Reporting data from high-throughput screening of small-molecule libraries. Nat Chem Biol. doi:10.1038/nchembio0807-438 Yasgar A, Shinn P, Jadhav A, Auld D, Michael S, Zheng W, Austin CP, Inglese J, Simeonov A. 2008. Compound Management for Quantitative High-Throughput Screening. J Lab Autom 13:79-89. doi:10.1016/j.jala.2007.12.004
For the compound `Cn1cc(C(=O)N2[C@H]3CC[C@@H]2c2cnc(-c4ccccc4)nc2C3)cn1`, the “activity change, negative = inhibition” value is 6.34%.
Regarding `Cn1nccc1CN1CCC2(CC1)C(=O)Nc1ccccc12`, the “activity change, negative = inhibition” value was -13.6% [at 43.1 µM].
As to `CC(C)c1ccc(O)c(CN2CCN(c3ccccc3)CC2)c1`, the Potency is 1.33 µM (active).
The same measure, in the same setting: the figure for `CC[C@H]1CN2CC[C@H]1C[C@@H]2CNCc1ccc(SC)cc1` is 4.33 µM (active); for `CCC(CC)c1cc([C@H]2CN3CC[C@H]2C[C@@H]3COC(=O)Nc2ccc(C(C)(C)C)cc2)nc(-c2ccncc2)n1` it is 2.11 µM (active).
Consider `O=C(NC[C@H]1C[C@@H]2CCN1C[C@@H]2CN1CCC(Cc2ccccc2)CC1)c1ccccc1`, for which the Potency was 7.69 µM (active).
In the case of `O=C1NC2(CCCN(Cc3ccccn3)C2)COc2ccccc21` (centres undefined), the Potency was 4.85 µM (active).
As to `COC1C(=O)N(c2cccc(F)c2)C12CCNCC2` (centres undefined), the Potency is 10.6 µM (active).
Still for that read-out and setting: the figure for `CCC(CC)c1cc([C@H]2CN3CC[C@H]2C[C@@H]3CNC(=O)Cc2cccs2)nc(-c2ccncc2)n1` is 2.99 µM (active).
The same measure, in the same setting: the figure for `C#C[C@H]1CN2CC[C@H]1C[C@@H]2CNCc1cccc(Cl)c1` is 4.85 µM (active).
As to `CC(C)CCNC(=O)c1cc(C(=O)c2cc(Br)ccc2O)cn(CCC(C)C)c1=O`, the Potency is 0.944 µM (active).
As to `CC(C(=O)c1c[nH]c2ccccc12)N1CCN(C(=O)c2ccco2)CC1` (centres undefined), the Potency is 5.96 µM (active).
For `COc1ccc(-c2cn(C[C@H]3C[C@@H]4CCN3C[C@@H]4C(=O)NCc3ccccc3)nn2)cc1`, the “activity change, negative = inhibition” value is -16.3% [at 43.1 µM].
Consider `FC(F)(F)CN1C2CCC1CN(c1nnc(Cl)c3ccccc13)C2`, for which the Potency is 2.11 µM (active).
As for `O=C(C[C@@H]1NCCC[C@H]1O)Cn1cnc2cc(Br)c(Cl)cc2c1=O`, the Potency was 2.37 µM (active).
Regarding `CCC(CC)c1cc([C@H]2CN3CC[C@H]2C[C@@H]3CNS(=O)(=O)c2cccs2)nc(-c2ccncc2)n1`, the Potency was 2.37 µM (active).
`Cc1ccc(CN2C3CCCC2CC(NC(=O)Nc2cccc(F)c2)C3)cc1` (centres undefined): the Potency is 10.6 µM (active).
For `CN1CCN(C[C@H]2CN3CC[C@H]2C[C@@H]3CNS(=O)(=O)c2ccccc2)CC1`, the “activity change, negative = inhibition” value was 0% [at 43.1 µM].
For `CCN1CC=C(c2c[nH]c3ccccc23)CC1`, the Potency was 4.22 µM (active).
Same read-out and setting: the figure for `COc1cc2c(cc1Oc1ccccc1)NC(=O)C21CCN(c2cnccn2)CC1` is 2.17 µM (active); for `Cc1c2ccncc2c(C)c2c1[nH]c1ccccc12` it is 3.35 µM (active); for `COc1ccc(CC(=O)N2Cc3ccccc3CC3(CCCN3C)C2)cc1` (centres undefined) it is 9.44 µM (active).
As for `COc1cc2c(cc1OCC1CC1)NC(=O)C21CCN(C(=O)c2cccnc2)CC1`, the “activity change, negative = inhibition” value is 44.2% [at 43.1 µM].
In the case of `CN1Cc2ccccc2-n2ccnc2C12CCN(C(=O)c1cccc(C(F)(F)F)c1)CC2`, the “activity change, negative = inhibition” value is -8.82%.
As for `CCc1ccc(CN2CCN(Cc3cc(Br)ccc3O)CC2)cc1`, the Potency was 2.11 µM (active).
With `Oc1c(Br)cc(Br)cc1CN1CCN(Cc2ccccc2)CC1`, the Potency is 1.06 µM (active).
In the case of `Cc1cc(O)c(CN2CC=C(c3ccccc3)CC2)cc1C(C)C`, the Potency was 0.335 µM (active).
Take `Cc1nc2c(=O)n(C)c(=O)nc-2n(C)n1`: the Potency was 0.422 µM (active).
Turning to `CNC(=O)Oc1cccc(-c2cn3cc(OC(=O)NC)ccc3n2)c1`, the “activity change, negative = inhibition” value was -2.9%.
As for `COc1cc2c(cc1OCc1ccccc1)N([S+](=O)([O-])c1cccnc1)CC21CCN(C)CC1`, the Potency is 10.6 µM (active).
For the compound `O=C(Nc1ccc2n(c1=O)C[C@H]1C[C@@H]2CN(Cc2ccc(F)cc2)C1)c1cccs1`, the Potency was 15.3 µM (active).
Regarding `COc1cccc([C@@H]2CCN(Cc3[nH]c4ccccc4c3C)C[C@H]2O)c1`, the Potency was 1.5 µM (active).
On to `O=C(Nc1ccccc1)OC[C@H]1C[C@@H]2CCN1C[C@@H]2c1cc(C2CCCC2)nc(-c2ccncc2)n1`, for which the Potency is 1.68 µM (active).
On to `COc1cc2c(cc1OC1CCCC1)NC(=O)C21CCN(c2cnccn2)CC1`, for which the Potency was 7.69 µM (active).
Consider `CCC(CC)c1cc([C@H]2CN3CC[C@H]2C[C@@H]3CNC(C)=O)nc(-c2ccncc2)n1`, for which the Potency was 15.3 µM (active).
On the same count and under the same terms, in the case of `Clc1ccc(C(Cn2ccnc2)OCc2csc3c(Cl)cccc23)c(Cl)c1` (centres undefined) it was 2.37 µM (active).
Same read-out and setting: in the case of `C[n+]1c(-c2ccccc2)cc(-c2ccc(Cl)cc2)cc1-c1ccccc1` it was 6.68 µM (active); in that of `CCOc1ccc(CN(CCc2ccc3c(c2)OCO3)Cc2cc(OC)ccc2O)cc1`, 0.668 µM (active); in that of `CC(NCc1ccc(Cl)cc1Cl)C(O)c1ccccc1` (centres undefined), 4.73 µM (active).
As to `COc1ccc(OC)c(S(=O)(=O)NC[C@H]2C[C@@H]3CCN2C[C@@H]3c2cc(-c3ccc(F)cc3)nn2C)c1`, the Potency was 6.68 µM (active).
Take `Cc1ccc(S(=O)(=O)NC[C@H]2C[C@@H]3CCN2C[C@@H]3CN2CCc3ccccc32)cc1`: the Potency was 13.7 µM (active).
For `Cc1nc(-c2ccco2)cc([C@H]2CN3CC[C@H]2C[C@@H]3CNCc2ccccc2)n1`, the Potency was 4.33 µM (active).
In the case of `COc1cc2c(cc1Oc1ccccc1)NC(=O)C21CCN(C(=O)c2ccccc2)CC1`, the “activity change, negative = inhibition” value is 9.16% [at 43.1 µM].
On to `Oc1c(Cl)cc(Cl)cc1CN1CCN(Cc2ccccc2)CC1`, for which the Potency was 0.668 µM (active).
`COC(=O)C1=C(c2ccc(OC)c(OC)c2)C[C@@H]2CC[C@H]1N2C(=O)NCc1cccc2ccccc12`: the Potency is 3.35 µM (active).
For `COc1cc2c(cc1Oc1cccc(N(C)C)c1)NC(=O)C21CCN(c2cnccn2)CC1`, the Potency is 1.5 µM (active).
With `COc1cc2c(cc1OCC1CC1)NC(=O)C21CCN(c2nccs2)CC1`, the Potency is 21.7 µM (active).
On to `CC(C)(C)c1ccc(O)c(CN2CCN(c3ccccc3)CC2)c1`, for which the Potency was 1.5 µM (active).
On the same count and under the same terms, in the case of `CCOc1ccc(CN2C(=O)c3ccccc3Sc3ccc(C(=O)N4CCC5(CC4)OCCO5)cc32)cc1` it was 4.22 µM (active).
